Source: PubChem BioAssay (National Center for Advancing Translational Sciences (NCATS))
HT1080NT lethal = kills 2HG-producing HT-1080-NT fibrosarcoma cells | 360,000 compounds, 1.6% hits | Potency, µM (top dose mostly 46.1 µM), actives largely listed as cytotoxic | AID 686970 | HT-1080-NT fibrosarcoma viability, CellTiter-Glo ATP luminescence, 48 h;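 further: NT is the 2HG producing partner of a matched IDH1 knockdown line; nearly all actives have a fitted effect of over 55% in size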
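HT-1080-NT; 750 cells/well; 5% FBS RPMI; 48 h compound, 37 degrees C; CellTiter-Glo luminescence; curve fitting and curve-class assignment.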
MCF10A rerep = DNA re-replication induction in MCF 10a cells; Potency, µM (titrated, usually from 46.1 µM), actives largely listed as activators; 350,000 compounds, 2.9% hits; MCF 10A DNA re-replication, Hoechst nuclear intensity, 48 h; further: nearly all actives have a fitted effect of over 50% in size
KB-3-1 cytotox = KB-3-1 parental cell cytotoxicity | 400,000 compounds, 1.4% hits | Potency, µM (series often up to 46.1 µM), actives largely listed as cytotoxic | KB-3-1 viability, CellTiter-Glo ATP luminescence, 72 h; further: nearly all actives have a fitted effect of over 60% in size
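Cytotoxicity measured as CellTiter-Glo luminescence after 72 h at 37 C. Compound titrations were pinned onto drug-naive KB-3-1 parental adenocarcinoma cells grown in DMEM with 10% FBS, and normalized data fitted to concentration-response curves.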
SW480 rerep = inducers of DNA re-replication in SW480 colon cancer cells; 340,000 compounds, 1.8% hits; AID 624297; SW480 DNA re-replication, Hoechst DNA content imaging, 48 h; Potency, µM (series often up to 46.1 µM), actives largely listed as activators; further: nearly all actives have a fitted effect of over 55% in size
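First, 250 cells per well were seeded. Next, compound or vehicle (23 nL) was pinned in, plates sat 48 hr at 37 C. Finally Hoechst was added for 40 min before fluorescence scanning.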
HT1080 IDH1KD tx = HT-1080 IDH1 knockdown cell toxicity (counter line) | HT-1080 IDH1 knockdown viability, ATP luminescence, 48 h | Potency, µM (top dose mostly 46.1 µM), actives largely listed as cytotoxic | 360,000 compounds, 2% hits | AID 686971
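CellTiter-Glo luminescence after 48 h compound exposure at 37 degrees C of IDH1-knockdown HT-1080 cells in 5% FBS RPMI. %Activity scaled between DMSO wells and cell-free media wells, with curves fitted and assigned curve classes.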
KB-V1 cytotox = KB-V1 MDR subline cytotoxicity; KB-V1 MDR cells viability, CellTiter-Glo, 72 h; Potency, µM (highest dose often 46.1 µM), most hits filed as cytotoxic; 400,000 compounds, 3.4% hits; further: nearly all actives have a fitted effect of over 60% in size
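Compound-treated KB-V1 multidrug-resistant cells, 72 h, 37 degrees C; viability by CellTiter-Glo. Fitted qHTS curves give the values.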
Numbers stand for hits; – = inactive; ? = inconclusive; · = no result given. Hits are enriched below; roughly 8% of the tested compounds scored in any of these assays. The call rests on the fitted dose curve; in most records, active means well fitted curve in the direction sought with a large enough effect; inconclusive means small, poorly fitted or top-dose-only effect, or another doubt; inactive means no such curve, though single readings can be large; an effect the other way counts as inactive or inconclusive.

SMILES | HT1080NT lethal | MCF10A rerep | KB-3-1 cytotox | SW480 rerep | HT1080 IDH1KD tx | KB-V1 cytotox
COC(=O)c1c(C)nc(C)c(C(=O)OC)c1-c1ccc(OC)c(OC)c1 | – | – | – | – | – | –
CC(C)C(=O)NC(=S)Nc1ccc(S(=O)(=O)N2CCCC2)cc1 | – | ? | – | – | – | 15µM
CCN(C(=O)COC(=O)c1ccc(OCc2c(C)noc2C)cc1)c1ccccc1 | – | – | – | – | – | –
Cc1ccc(Cn2c(/C=C/c3ccco3)nc3ccccc32)cc1 | – | – | – | – | ? | ?
COc1ccc(NC(=O)c2cc(CN3CCCC3)on2)cc1Cl | · | · | – | · | · | –
COc1cccc(NC(=O)C(=O)NCC(c2ccc3c(c2)OCO3)N2CCOCC2)c1 (centres undefined) | · | · | – | · | · | –
O=C(C[n+]1ccccc1Br)c1ccc(O)c(O)c1 | · | · | ? | · | · | –
Cc1ccc(CNC(=O)C2CCCN(Cc3nc(-c4cccc(C)c4)oc3C)C2)cc1 (centres undefined) | · | · | – | · | · | –
COC(=O)[C@@]1(Cc2ccc(F)cc2)[C@H]2c3cc(C(=O)N(C)C)n(CCCNc4ncc(C(F)(F)F)cc4Cl)c3C[C@H]2CN1C(=O)c1ccccc1 | ? | · | ? | · | ? | 18µM
CCn1c(C(=O)Nc2c(C)cccc2C)cc2sc(Cl)cc21 | · | · | – | · | · | –
CCOC(=O)c1c(C)oc2ncnc(Nc3ccc(F)cc3Cl)c12 | · | · | – | · | · | –
COc1ccc(CNCc2c(C(=O)O)c(C)n(Cc3ccccc3C)c2C)cc1OC | · | · | – | · | · | –
COc1ccc2c(c1)C(CC(=O)NN)CCC2 (centres undefined) | 7.3µM | 2.3µM | 23µM | 13µM | 1.6µM | ?
Cc1ccc(-n2ncc3c(NCc4ccc5c(c4)OCO5)ncnc32)c(C)c1 | – | – | ? | – | – | 4.1µM
COc1ccc(NC(=O)c2cc3ccccc3cc2O)cc1 | ? | 4.6µM | – | ? | ? | –
CC1CCN(S(=O)(=O)c2cc(C(=O)N3CCN(c4cccc(Cl)c4)CC3)n(C)c2)CC1 | · | · | 16µM | · | · | –
Cc1ccc(S(=O)(=O)N2[C@H](CC(=O)c3cccs3)OC[C@@H]2C(C)C)cc1 | ? | · | 18µM | · | ? | 18µM
COc1ccc2c(CNCCc3ccc(SC)cc3)c(C(=O)O)n(Cc3ccc(F)cc3)c2c1 | · | · | ? | · | · | –
Cc1ccc(C(=O)NC(=C(Cl)Cl)S(=O)(=O)c2ccccc2)cc1 | ? | 20.6µM | – | – | ? | 16.4µM
Cc1ccc2nc(SCC(=O)Nc3ccc(C(N)=O)cc3)[nH]c2c1 | – | – | – | – | – | –
COc1ccc(CN2COc3ccc4c(C)cc(=O)oc4c3C2)cc1 | · | · | – | · | · | ?
CCn1nnc2cc(C(=O)Nc3cccc(Cl)c3C)ccc21 | · | · | – | · | · | ?
C=CCn1c(SCC(=O)Nc2nccs2)nnc1-c1cc2cccc(OC)c2o1 | ? | – | – | – | ? | 2.1µM
COc1cccc(Oc2ccc(C(F)(F)F)cc2NC(=O)CN2C(=O)NC3(CCCC3)C2=O)c1 | ? | 18µM | ? | – | – | –
Cc1ccc(C(=O)c2sc3c(c2N)c(=O)[nH]c(=O)n3CCc2ccccc2)cc1 | – | 9.2µM | – | ? | – | ?
SMILES | HT1080NT lethal | MCF10A rerep | KB-3-1 cytotox | SW480 rerep | HT1080 IDH1KD tx | KB-V1 cytotox
CC1=C(C(=O)N2CCOCC2)CC(CC(=O)NC(c2ccccc2)c2ccccc2)C(=O)N1CCC1=CCCCC1 (centres undefined) | – | · | – | · | – | 10µM
COc1cccc(/C=N/NC(=O)CN2CC(c3ccccc3)CC2=O)c1O (centres undefined) | ? | ? | ? | 7.3µM | ? | ?
CCc1c(C)sc(NC(=O)c2cccs2)c1C(=O)OC(C)C | – | 10µM | – | – | – | –
O=C1c2cc(F)ccc2-n2c1nc1ccccc1c2=O | ? | ? | 6.5µM | ? | ? | 5.2µM
COc1ccc(C)cc1NC(=O)CN(c1cc(C(F)(F)F)ccc1Cl)S(C)(=O)=O | · | · | – | · | · | –
CN=c1scc(-c2cccs2)n1/N=C/c1ccccc1O | ? | 15µM | ? | – | ? | ?
CC[C@H](C)Cc1cn([C@@H](CCCN=C(NC(=O)OC(C)(C)C)NC(=O)OC(C)(C)C)C(=O)NCCCCCCCCCCC(=O)N2CCN(C(=O)OC(C)(C)C)CC2)nn1 | ? | ? | ? | – | ? | –
